From publication PMC9911399, “Two distinct binding modes provide the RNA-binding protein RbFox with extraordinary sequence specificity”
Positions count from the first letter of the chain named. The full ranking holds about 16,000 sequences; the median of “ka relative to ugcaugu” is about 0.096, and the highest 2% start at about 0.35. For the sample, the highest values were picked, then their nearest neighbours and some sequences at random.

T1: RBFOX1 RRM RbFoxmut (Fox-RRM*) (Homo sapiens, UniProt Q9NWB1 109-208, R118D;E147R;N151S;E152T)
T1 sequence: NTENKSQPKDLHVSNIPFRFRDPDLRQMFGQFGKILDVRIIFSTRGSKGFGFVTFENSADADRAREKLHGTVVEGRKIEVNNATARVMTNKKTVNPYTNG

B1: AGACGGA (DNA:RNA)
RNA: GGGAGACCGGAAUUCAGAUUGUCCAGACGGAUUAAAUCCCGUCGUAGCCACCA
DNA 1: CAATCTGAATTCCGGTCTCCC
DNA 2: TGGTGGCTACGACGGGATT
B2: CACCGUU (DNA:RNA)
RNA: B1 RNA with A25C, G26A, A27C, G30U, A31U
DNA 1: CAATCTGAATTCCGGTCTCCC
DNA 2: TGGTGGCTACGACGGGATT
B3: GUGUCCA (DNA:RNA)
RNA: B1 RNA with A25G, G26U, A27G, C28U, G29C, G30C
DNA 1: CAATCTGAATTCCGGTCTCCC
DNA 2: TGGTGGCTACGACGGGATT
B4: CCCAAUU (DNA:RNA)
RNA: GGGAGACCGGAAUUCAGAUUGUCCCCCAAUUUUAAAUCCCGUCGUAGCCACCA
DNA 1: CAATCTGAATTCCGGTCTCCC
DNA 2: TGGTGGCTACGACGGGATT
B5: GUAUUUG (DNA:RNA)
RNA: B1 RNA with A25G, G26U, C28U, G29U, G30U, A31G
DNA 1: CAATCTGAATTCCGGTCTCCC
DNA 2: TGGTGGCTACGACGGGATT
B6: CCUUCAG (DNA:RNA)
RNA: B4 RNA with C27U, A28U, A29C, U30A, U31G
DNA 1: CAATCTGAATTCCGGTCTCCC
DNA 2: TGGTGGCTACGACGGGATT
B7: UGUCGGU (DNA:RNA)
RNA: B1 RNA with A25U, A27U, A31U
DNA 1: CAATCTGAATTCCGGTCTCCC
DNA 2: TGGTGGCTACGACGGGATT
B8: ACGAACU (DNA:RNA)
RNA: B4 RNA with C25A, C27G, U30C
DNA 1: CAATCTGAATTCCGGTCTCCC
DNA 2: TGGTGGCTACGACGGGATT
B9: ACUUGCC (DNA:RNA)
RNA: B1 RNA with G26C, A27U, C28U, G30C, A31C
DNA 1: CAATCTGAATTCCGGTCTCCC
DNA 2: TGGTGGCTACGACGGGATT
B10: UGCUGGC (DNA:RNA)
RNA: B1 RNA with A25U, A27C, C28U, A31C
DNA 1: CAATCTGAATTCCGGTCTCCC
DNA 2: TGGTGGCTACGACGGGATT
B11: UUGCCAC (DNA:RNA)
RNA: B1 RNA with A25U, G26U, A27G, G29C, G30A, A31C
DNA 1: CAATCTGAATTCCGGTCTCCC
DNA 2: TGGTGGCTACGACGGGATT
B12: CCGUGCC (DNA:RNA)
RNA: B4 RNA with C27G, A28U, A29G, U30C, U31C
DNA 1: CAATCTGAATTCCGGTCTCCC
DNA 2: TGGTGGCTACGACGGGATT
B13: GUGUGCC (DNA:RNA)
RNA: B1 RNA with A25G, G26U, A27G, C28U, G30C, A31C
DNA 1: CAATCTGAATTCCGGTCTCCC
DNA 2: TGGTGGCTACGACGGGATT
B14: UUGUGCC (DNA:RNA)
RNA: B1 RNA with A25U, G26U, A27G, C28U, G30C, A31C
DNA 1: CAATCTGAATTCCGGTCTCCC
DNA 2: TGGTGGCTACGACGGGATT
B15: UCCUGGC (DNA:RNA)
RNA: B1 RNA with A25U, G26C, A27C, C28U, A31C
DNA 1: CAATCTGAATTCCGGTCTCCC
DNA 2: TGGTGGCTACGACGGGATT
B16: CAGUGCC (DNA:RNA)
RNA: B1 RNA with A25C, G26A, A27G, C28U, G30C, A31C
DNA 1: CAATCTGAATTCCGGTCTCCC
DNA 2: TGGTGGCTACGACGGGATT
B17: UGGCUUG (DNA:RNA)
RNA: B1 RNA with A25U, A27G, G29U, G30U, A31G
DNA 1: CAATCTGAATTCCGGTCTCCC
DNA 2: TGGTGGCTACGACGGGATT

Target: T1, RBFOX1 RRM RbFoxmut (Fox-RRM*)
Experiment: EMSA; HiTS-Eq, 1 nM pool, 10 min; buffer printed only for the single-RNA assays: 10 mM Tris pH 7.5, 150 mM NaCl, 3.4 mM EDTA, 0.001% NP-40, 30 C
Conditions: tags: His6 N-terminal (pET28a); label: 5' 32P
How it was run: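 These values rest on relative association constants, computed from read-count changes of each RNA species versus the control reaction and normalised to the cognate motif. Reads came from free RNA recovered by 8% native PAGE after purified RbFox RRM (wild type or mutant) at increasing concentrations was equilibrated for 10 min in 50 µL with 1 nM of a 5′-radiolabelled pool with 7 randomized nucleotides and DNA-annealed flanks.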

Binder	binding signal
B1	0.0873 KA relative to UGCAUGU
B2	0.0894 KA relative to UGCAUGU
B3	0.121 KA relative to UGCAUGU
B4	0.0634 KA relative to UGCAUGU
B5	0.17 KA relative to UGCAUGU
B6	0.114 KA relative to UGCAUGU
B7	0.112 KA relative to UGCAUGU
B8	0.0682 KA relative to UGCAUGU
B9	0.372 KA relative to UGCAUGU
B10	0.119 KA relative to UGCAUGU
B11	0.0642 KA relative to UGCAUGU
B12	0.264 KA relative to UGCAUGU
B13	0.22 KA relative to UGCAUGU
B14	0.46 KA relative to UGCAUGU
B15	0.128 KA relative to UGCAUGU
B16	0.402 KA relative to UGCAUGU
B17	0.92 KA relative to UGCAUGU
